In PubChem BioAssay AID1210 (NMMLSC, 2008):
Unmarked numbers belong to inactive results. The source made the active and inactive calls.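 The calls were made as follows: active = blocks over 70% of labeled estradiol binding at 10 µM, or over a set limit at 100 nM; inactive = the rest.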

The compounds below were run against Estrogen receptor beta (Homo sapiens) (UniProt Q92731) (assay: ERbeta ligand binders by competition, primary screen, cell-based, Cos7 ERbeta-GFP, flow cytometry (AID 1210;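 also: 0% = DMSO vehicle wells and 100% = complete loss of labeled estradiol signal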)). Details: fluorescent estrogen binding, at 10 µM, active compounds read high.
Sequence of Estrogen receptor beta (Homo sapiens) (Q92731 whole entry, looked up): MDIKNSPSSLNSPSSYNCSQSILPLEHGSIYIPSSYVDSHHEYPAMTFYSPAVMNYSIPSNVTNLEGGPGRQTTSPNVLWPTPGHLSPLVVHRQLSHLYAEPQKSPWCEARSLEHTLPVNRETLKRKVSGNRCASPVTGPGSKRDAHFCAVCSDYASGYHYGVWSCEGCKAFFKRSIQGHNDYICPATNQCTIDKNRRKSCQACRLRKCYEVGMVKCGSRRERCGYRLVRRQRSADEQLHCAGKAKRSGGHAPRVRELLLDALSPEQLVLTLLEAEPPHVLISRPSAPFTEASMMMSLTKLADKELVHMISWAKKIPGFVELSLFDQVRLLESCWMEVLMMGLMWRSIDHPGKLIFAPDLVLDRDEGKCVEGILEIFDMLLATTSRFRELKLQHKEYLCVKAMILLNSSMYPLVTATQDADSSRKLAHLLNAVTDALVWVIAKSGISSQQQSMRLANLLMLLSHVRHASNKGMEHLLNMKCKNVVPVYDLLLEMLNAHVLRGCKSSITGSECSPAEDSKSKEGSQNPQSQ

| SMILES | inhibition |
| --- | --- |
| O=c1oc2c(O)c(O)cc3c(=O)oc4c(O)c(O)cc1c4c23 | 13% |
| COc1cc([C@@H]2Nc3ccc(S(=O)(=O)Nc4ccccc4F)cc3[C@@H]3C=CC[C@@H]32)cc(OC)c1OC | 11% |
| O=C(O)COc1cc2oc(=O)c3c(c2cc1Cl)CCCC3 | 11% |
| Cn1c(SCC(=O)N2c3ccccc3CCc3ccccc32)nnc1-c1cc2ccccc2cc1O | 19% |
| O=C(Cc1ccc(S(=O)(=O)N2CCOCC2)s1)Nc1nc2c(s1)CCCC2 | 18% |
| Cc1ccc(-c2nn3c(C)nnc3s2)cc1NC(=O)COc1ccc(Cl)cc1 | 24% |
| CCOc1ccc(NS(=O)(=O)c2ccc3c(c2)[C@H]2C=CC[C@H]2[C@@H](c2ccc(C(=O)O)cc2)N3)cc1 | 52% |
| CCCc1c(C(=O)OCC)[nH]c2c1C(=O)CC(c1ccccc1)C2 (stereo not drawn) | 39% |
| COC(=O)c1ccc(OCc2c(C)noc2C)cc1 | 0% |
| Oc1ccc2c(c1)c1c3n2CCNC3CCC1 (stereo not drawn) | 25% |
| CCOC(=O)Cc1cc(-c2ccc(O)cc2)nc2ccc3ccccc3c12 | 69% |
| CN(C)S(=O)(=O)N(CC(=O)N(Cc1ccccc1)Cc1ccccc1)c1ccccc1 | 66% |
| COc1cc(-c2nc3ccc4ccccc4c3c3c2CCC3)cc(OC)c1O | 64% |
| Cc1cc(C)c(C(=O)COc2cccnc2[N+](=O)[O-])cc1C | 0% |
| CCOC(=O)Cc1csc(NC(=O)Cc2cccs2)n1 | 25% |
| COc1ccccc1NC(=O)c1ccccc1NC(=O)c1cc(Cl)ccc1NC(=O)c1ccco1 | 77% (active) |
| COc1ccc(NS(=O)(=O)c2ccc3c(c2)[C@H]2C=CC[C@H]2[C@@H](c2ccc(F)cc2)N3)cc1 | 20% |
| Cc1ccc2c(c1)[C@H]1OCC[C@H]1[C@@H](c1ccncc1)N2 | 24% |
| O=C(COC(=O)C1CC2C=CC1C2)NCc1ccco1 (stereo not drawn) | 25% |

| SMILES | inhibition |
| --- | --- |
| CCOc1ccc(NS(=O)(=O)c2ccc3c(c2)[C@H]2C=CC[C@H]2[C@@H](c2ccc([N+](=O)[O-])cc2)N3)cc1 | 1% |
| CCOc1cc2c(cc1OCC)C(C1CCCCC1)NCC2 (stereo not drawn) | 12% |
| Cc1ccc2c(c1)C1C=CCC1C(C(=O)O)N2 (stereo not drawn) | 0% |
| CC1(C)Cc2[nH]c(=O)c(C(=O)O)cc2CO1 | 43% |
| CC(=O)Oc1ccc2c(c1)CCC1C2C(O)CC2(C)C(=O)CCC12 (stereo not drawn) | 77% (active) |
| COc1ccc(-n2cc3c(c(C#N)c2=N)CC(C)(C)CC3=O)cc1 | 18% |
| CCCCCCc1cc2c3c(c(=O)oc2cc1OCC(N)=O)CCC3 | 12% |
| COc1ccc(Oc2ccc3c(c2)c2c4n3CCNC4CCC2)cc1 (stereo not drawn) | 7% |
| COc1cccc(-c2cc(C(=O)Nc3cc(C)nn3-c3ccccc3)no2)c1 | 23% |
| O=C(O)c1ccc([N+](=O)[O-])c2c1NC(c1ccccc1)C1CC=CC21 (stereo not drawn) | 62% |
| O=C(Nc1ccc(O)cc1)C1CC=CCC1 (stereo not drawn) | 29% |
| COc1cc([N+](=O)[O-])cc2c1NC(c1ccccc1Cl)C1CC=CC21 (stereo not drawn) | 20% |
| CC1=CC(C)C2(CO)COC(c3ccccc3O)C1C2C (stereo not drawn) | 66% |
| CCC1=NN2C(=N)/C(=C\c3ccc(SCc4ccco4)o3)C(=O)N=C2S1 | 35% |
| COc1cc([N+](=O)[O-])cc2c1N[C@@H](c1ccc(C(=O)O)cc1)[C@H]1CC=C[C@@H]21 | 42% |
| Nc1ccc2nc(-c3cc(Cl)c(N)c(Cl)c3)[nH]c2c1 | 10% |
| COc1ccc(NS(=O)(=O)c2ccc3c(c2)[C@H]2C=CC[C@H]2[C@@H](c2ccc(C(=O)O)cc2)N3)cc1 | 88% (active) |
| Cc1cc([N+](=O)[O-])c2c(c1C)C1C=CCC1C(c1ccccn1)N2 (stereo not drawn) | 0% |
| CCC(Oc1ccc2c3c(c(=O)oc2c1C)CCC3)C(=O)OC (stereo not drawn) | 15% |
